The record followed here is the supplement of paper PMC12282887.

± gives the standard deviation of the averaged measurements.

This assay has as its system E. coli BW25113 marRABp lux reporter. The experiment in a line: promoter activity interaction Z-score (Lux/OD deviation from empty-vector control); higher = stronger promoter induction by the compound. As to the method:
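E. coli BW25113 (wild type or ΔmarA/ΔsoxS/Δrob) carrying pTU175 luxCDABE promoter reporters was grown in LB in 384-well plates at 37°C with each of 94 compounds at 4 two-fold concentrations, in biological duplicates. Luminescence and OD600 were read every 30 min for 12 h and integrated as AUC over 8 h (0-8 h WT, 1-9 h mutants). Lux AUC was divided by OD AUC; the interaction score is the residual of a Huber robust fit of each promoter against the empty-vector control, then Z-transformed per promoter.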

On to `CCN1CCN(C(=O)N[C@@H](C(=O)N[C@@H]2C(=O)N3[C@@H]2SC(C)(C)[C@@H]3C(=O)O)c2ccccc2)C(=O)C1=O` [Piperacillin], for which the “promoter activity interaction Z-score” value reads like this: (0.034 µg/ml, genetic background: wild type) -0.259 ± 0.22; (0.034 µg/ml, genetic background: ΔmarA) -0.115 ± 0.2; (0.034 µg/ml, genetic background: Δrob) -0.137 ± 0.032; (0.034 µg/ml, genetic background: ΔsoxS) -0.285 ± 0.24; (0.067 µg/ml, genetic background: wild type) 0.0282 ± 0.023; (0.067 µg/ml, genetic background: ΔmarA) -0.147 ± 0.33. For the same compound, the “promoter activity interaction Z-score” value is -0.102 ± 0.11 (0.067 µg/ml, genetic background: Δrob); -0.225 ± 0.29 (0.067 µg/ml, genetic background: ΔsoxS); -0.0179 ± 0.059 (0.13 µg/ml, genetic background: wild type); -0.0535 ± 0.27 (0.13 µg/ml, genetic background: ΔmarA); -0.134 ± 0.096 (0.13 µg/ml, genetic background: Δrob); -0.159 ± 0.072 (0.13 µg/ml, genetic background: ΔsoxS). Also, the “promoter activity interaction Z-score” value (0.27 µg/ml, genetic background: wild type) is -0.12 ± 0.057; the “promoter activity interaction Z-score” value (0.27 µg/ml, genetic background: ΔmarA) was -0.117 ± 0.15; the “promoter activity interaction Z-score” value (0.27 µg/ml, genetic background: Δrob) is -0.0506 ± 0.1; the “promoter activity interaction Z-score” value (0.27 µg/ml, genetic background: ΔsoxS) was -0.145 ± 0.44.
`CCC(C)CCCC(=O)N[C@@H](CCN)C(=O)N[C@H](C(=O)N[C@@H](CCN)C(=O)N[C@H]1CCNC(=O)[C@H]([C@@H](C)O)NC(=O)[C@H](CCN)NC(=O)[C@H](CCN)NC(=O)[C@H](CC(C)C)NC(=O)[C@@H](CC(C)C)NC(=O)[C@H](CCN)NC1=O)[C@@H](C)O` (stereo partly specified) [Colistin]: the “promoter activity interaction Z-score” value was -0.253 ± 0.2 (0.048 µg/ml, genetic background: wild type); -0.196 ± 0.055 (0.048 µg/ml, genetic background: ΔmarA); 0.00109 ± 0.051 (0.048 µg/ml, genetic background: Δrob); 0.178 ± 0.25 (0.048 µg/ml, genetic background: ΔsoxS); -0.233 ± 0.24 (0.1 µg/ml, genetic background: wild type); -0.108 ± 0.097 (0.1 µg/ml, genetic background: ΔmarA). Besides, the “promoter activity interaction Z-score” value (0.1 µg/ml, genetic background: Δrob) is -0.0851 ± 0.097; the “promoter activity interaction Z-score” value (0.1 µg/ml, genetic background: ΔsoxS) came out at 0.0244 ± 0.049; the “promoter activity interaction Z-score” value (0.19 µg/ml, genetic background: wild type) was -0.154 ± 0.21; the “promoter activity interaction Z-score” value (0.19 µg/ml, genetic background: ΔmarA) was -0.0032 ± 0.049; the “promoter activity interaction Z-score” value (0.19 µg/ml, genetic background: Δrob) was determined as 0.0892 ± 0.15; the “promoter activity interaction Z-score” value (0.19 µg/ml, genetic background: ΔsoxS) worked out at 0.023 ± 0.025. Also, the “promoter activity interaction Z-score” value by setting is: (0.38 µg/ml, genetic background: wild type) 1.21 ± 0.13; (0.38 µg/ml, genetic background: ΔsoxS) 1.22.
`COc1cc(NS(=O)(=O)c2ccc(N)cc2)ncn1` [Sulfamonomethoxine]: the “promoter activity interaction Z-score” value (7 µg/ml, genetic background: wild type) came to 0.165 ± 0.29; the “promoter activity interaction Z-score” value (7 µg/ml, genetic background: ΔmarA) stood at 0.199 ± 0.22; the “promoter activity interaction Z-score” value (7 µg/ml, genetic background: Δrob) was found to be 0.0754 ± 0.022; the “promoter activity interaction Z-score” value (7 µg/ml, genetic background: ΔsoxS) was -0.0457 ± 0.27; the “promoter activity interaction Z-score” value (14 µg/ml, genetic background: wild type) was determined as 0.419 ± 0.21; the “promoter activity interaction Z-score” value (14 µg/ml, genetic background: ΔmarA) was 0.246 ± 0.58. For the same compound, the “promoter activity interaction Z-score” value was -0.0243 ± 0.36 (14 µg/ml, genetic background: Δrob); -0.0217 ± 0.15 (14 µg/ml, genetic background: ΔsoxS); 0.52 ± 0.32 (28 µg/ml, genetic background: wild type); 0.729 ± 0.45 (28 µg/ml, genetic background: ΔmarA); 0.602 ± 0.038 (28 µg/ml, genetic background: Δrob); 0.101 ± 0.14 (28 µg/ml, genetic background: ΔsoxS). The “promoter activity interaction Z-score” value runs as follows: (56.1 µg/ml, genetic background: wild type) 1.09 ± 0.8; (56.1 µg/ml, genetic background: ΔmarA) 1.14 ± 0.16; (56.1 µg/ml, genetic background: Δrob) 1.18 ± 0.4; (56.1 µg/ml, genetic background: ΔsoxS) 1.04 ± 0.46.
